# Experimental data: PubChem BioAssay AID652039 (The Scripps Research Institute Molecular Screening Center, 2013)
# About 3,300 (0.89%) of roughly 370,000 compounds were called active. Only a selection was taken, and actives are over-represented in it overall. Unmarked numbers belong to inactive results.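 How the source made its calls: active means activation above the mean of all tested compounds plus 3 SD, computed per campaign excluding outliers beyond control limits (cut at about 13% in these data); inactive means the rest.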
# Target: Kallikrein-7 (Homo sapiens) (UniProt P49862)
# Sequence (P49862 whole entry, looked up): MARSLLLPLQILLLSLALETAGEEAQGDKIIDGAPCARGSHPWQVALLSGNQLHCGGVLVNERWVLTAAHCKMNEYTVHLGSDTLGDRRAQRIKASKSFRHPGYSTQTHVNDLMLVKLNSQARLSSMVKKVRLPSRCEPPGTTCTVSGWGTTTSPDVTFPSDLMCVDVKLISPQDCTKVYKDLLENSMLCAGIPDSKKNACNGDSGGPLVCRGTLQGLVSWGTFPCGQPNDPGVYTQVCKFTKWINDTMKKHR
# Test: proKLK7 zymogen activators, primary screen, biochemical, fluorescence intensity (AID 652039)
# Settings: purified proKLK7, EDANS-DABCYL substrate fluorescence; at 7 µM; active compounds read high; 100% is mature enzyme control, 0% vehicle
row,SMILES,activation
1,CCCCOCCCNC(=O)C[C@H]1C[C@@]2(C(=O)OC)C(=C[C@H](COCc3ccccc3)O[C@@H]2C)N(Cc2cccc3ccccc23)C1=O,-0.35%
2,COc1ccc(-n2c(SCC(=O)NC3CCCC3)nnc2-c2ccncc2)cc1,0.32%
3,Cc1ccc(-n2nc(-c3ccco3)cc2C(=O)NCc2cccnc2)cc1,0.09%
4,O=S1(=O)c2ccc(N3CCN(Cc4ccccc4F)CC3)cc2Oc2ccccc2CN1Cc1cn(Cc2ccc(Cl)cc2)nn1,-0.98%
5,N[C@@H](Cc1ccccc1)C(=O)N1CCC[C@@H]1C(=O)N1CCC2CCN(S(=O)(=O)c3ccccc3)CC21 (stereo partly specified),0.77%
6,COC(=O)C1CN(CC(C)C)CCS(=O)(=O)N1Cc1ccc(C)cc1 (stereo unspecified),-0.1%
7,Cc1ccccc1NC(=O)COC(=O)c1ccc(Sc2ncn[nH]2)c([N+](=O)[O-])c1,0.34%
8,CCOC(=O)C1(Cc2ccccc2)CCN(Cc2cn(C(C)=O)c3ccccc23)CC1,0.56%
9,COc1cccc(/C=C2\CC3(OC(C)=O)CCCN2C3)c1 (stereo unspecified),0.57%
10,COc1cccc(C(=O)OCc2cc(=O)oc3c(C)c(C)ccc23)c1OC,0.12%
11,CN1CCCc2cc(C#N)c(=O)[nH]c21,60% (active)
12,COc1ccccc1C(=O)COC(=O)CNS(=O)(=O)c1ccc(NC(C)=O)cc1,0.48%
13,O=C(CSc1ncccn1)NC(=O)NCc1ccccc1,-0.82%
14,COC(=O)C1=C(C)N(C)C(=S)NC1c1cc(OC)ccc1OC (stereo unspecified),0.24%
15,CCNC(=S)Nc1ccc2c(c1)c(=O)n(C)n2Cc1ccc(Cl)cc1,21.2% (active)
16,Clc1ccc(-n2c(SC/C=C/c3ccccc3)nnc2-c2ccco2)cc1,0.14%
17,COc1ccc(-n2c(SCC(=O)Nc3ccc(C)c(Cl)c3)nc3ccccc3c2=O)cc1,-0.5%
18,COc1ccc(-c2onc(C)c2-c2ccc3c(c2)OCCO3)c(O)c1,-0.06%
19,Clc1ccc(C(Cn2ccnc2)OCc2ccsc2Cl)c(Cl)c1 (stereo unspecified),0.44%
20,CC(=O)NN1C(=O)c2ccccc2NC1c1ccccc1 (stereo unspecified),15.6% (active)
21,COc1ccc2oc(=O)c(C(=O)N3CCCC3)cc2c1,21.5% (active)
22,O=S1(=O)c2ccc(Br)cc2OC[C@@H](Cc2ccccc2)N1Cc1cn(Cc2ccco2)nn1,0.26%

row,SMILES,activation
1,O=C(NN1CCOCC1)c1cccc(F)c1,0.32%
2,Cc1ccc(OCC(=O)Nc2ccc3oc(=O)ccc3c2)cc1C,0.37%
3,Cc1nn2c(=O)cc(COC(=O)c3ccc(NC(=O)C(C)(C)C)cc3)nc2s1,-0.47%
4,O=C(O)c1cnn2c(C(F)(F)F)cc(-c3ccccc3)nc12,-0.59%
5,COc1ccc(C(=O)COC(=O)c2ccc3ccccc3n2)cc1,0.19%
6,CCc1c(C)nc2c(OC)cccc2c1Cl,0.96%
7,OCCNc1nc2ccccc2n1-c1ncnc2sc3c(c12)CCC3,-0.67%
8,CCC(=O)Nc1c(S(=O)(=O)c2ccccc2)c2nc3ccccc3nc2n1Cc1ccccc1,-55%
9,CCCCCCNC(=O)O[C@H]1CN(C(=O)OC(C)C)N(C(=O)OC(C)C)[C@@H]2CN(S(=O)(=O)c3ccc(C)cc3)C[C@]12O,-0.38%
10,COc1ccc(C(=O)NCC2CCCN2S(=O)(=O)c2cccs2)cc1OC (stereo unspecified),0.25%
11,CCCc1cc(=O)oc2c(C)c(OC(C)C(=O)NCC(O)c3ccccc3)ccc12 (stereo unspecified),-0.01%
12,O=C(CCS(=O)(=O)c1ccccc1)Nc1ccc(Cl)c(Cl)c1,0.23%
13,O=S1(=O)c2ccc(Br)cc2OC[C@H](Cc2ccccc2)N1Cc1cn(Cc2ccccc2)nn1,-0.03%
14,COc1ccc(-c2cc(C(=O)n3cnc4ccccc43)c3ccccc3n2)cc1,20.8% (active)
15,O=C(CSc1nc2ccccc2s1)NN=Cc1ccc(O)cc1O,-0.66%
16,COC(=O)C1=C(C)OC(N)=C(C#N)C1c1cc(OC)ccc1OC (stereo unspecified),30.7% (active)
17,Cc1ccc(C)c(NC(=O)CCS(=O)(=O)c2ccccc2)c1,-0.69%
18,Clc1ccc(-c2cccc3nccn23)cc1,25% (active)
19,COc1cc(NC(=O)C2CCCN(S(=O)(=O)c3ccc(C(C)(C)C)cc3)C2)cc(OC)c1 (stereo unspecified),0.22%
20,COc1ccc(CN2C/C(=C/c3ccccc3)N3C(=O)C[C@@H](c4ccccc4)N=C23)c(OC)c1,-0.63%
21,COC(=O)c1cc(S(=O)(=O)N2CCN(c3ccccc3C)CC2)cn1C,0.47%
22,Cc1ccccc1C(=O)O,-0.39%

row,SMILES,activation
1,CCc1nnc(NC(=O)CSc2nc3ccccc3c(=O)n2CCCOC)s1,0.09%
2,C[C@@H](NC(=O)c1ccccc1OCC(=O)Nc1ccc(I)cc1)C(=O)N(C)Cc1ccccc1,-0.35%
3,CCOC(CNC(=O)C(=O)NCC(c1ccco1)N1CCN(c2ccc(OC)cc2)CC1)OCC (stereo unspecified),-0.14%
4,CN[C@H]1C[C@H]2c3cc(N4CCOCC4)ccc3CCN2C[C@H]1[C@H](C)O,-0.23%
5,CC(=O)Nc1ccc(NC(=O)c2ccc3c(c2)C(=O)N(c2ccccc2C)C3=O)cc1,-0.23%
6,CCOC(=O)c1oc2c(CN3CCN(C)CC3)c(O)ccc2c(=O)c1-c1ccc(Br)cc1,0.69%
7,CNC(=O)COC(=O)c1cc(-c2ccc(OC)cc2)nc2ccccc12,113% (active)
8,COCCCn1c(-c2cccs2)nc2nc3ccccc3nc21,22.9% (active)
9,CN(CC(=O)Nc1ccc(Cl)cc1)CC(=O)Nc1cccc2ccccc12,0.06%
10,CCOC(=O)[C@]12CCCCC/C=C\1N(Cc1ccc(OC)cc1)C(=O)[C@H]2CC(=O)NCCCN1CCCC1=O,-0.22%
11,COc1ccc(CN2C(=O)N3Cc4cc(OC)ccc4C3CS2(=O)=O)cc1 (stereo unspecified),0.22%
12,Cc1oc2nc(SCC(=O)NCc3cccnc3)nc(N)c2c1C,0.33%
13,N#Cc1ccccc1OC[C@@H](O)CN1CCC(C(O)(c2ccccc2)c2ccccc2)CC1,0.62%
14,COC(=O)C1(C)NC(c2ccccc2OC)C2C(=O)N(c3ccccc3)C(=O)C21 (stereo unspecified),0.39%
15,COCCCNC(=O)/C(C#N)=C/c1c(N2CCCCCC2)nc2ccccn2c1=O,8.31%
16,Cc1ccc(C(=O)C2CCN(CC(=O)NCCC(C)C)CC2)cc1,1.04%
17,Cc1cccc(N(C)C(=O)c2cc3c(=O)[nH]c4ccc(C)cc4c3s2)c1,-0.34%
18,CCOC(=O)CSc1nc2c(c(=O)n(Cc3ccccc3Cl)c(=O)n2C)n1C,-0.44%
19,CN(c1ccc2nc3ccccc3c(=O)n2n1)C1CCCCC1,0.7%
20,CC1(C)CC(=O)CC2(C1)NCC(c1ccccc1Cl)c1c2[nH]c2ccccc12 (stereo unspecified),0.29%
21,CCOC(=O)NN1C(=O)c2ccccc2NC1c1ccccc1O (stereo unspecified),8.02%
22,COc1ccc(CNC(=O)COC(=O)C(CCSC)N2C(=O)c3ccccc3C2=O)cc1 (stereo unspecified),0.41%

row,SMILES,activation
1,CSc1ccc(C=Nn2c(-c3ccc(F)cc3)n[nH]c2=S)cc1,-0.19%
2,CC(C)CSc1nnc(-c2cccnc2)n1Cc1ccccc1,-0.36%
3,O=c1c(-c2ccccc2)coc2c(CN3CCOCC3)c(O)ccc12,45.3% (active)
4,O=C(NC1CCC1)c1ccc(C#Cc2cccc(F)c2)c[n+]1[O-],-0.32%
5,Cc1cccc(NC(=O)C[C@H]2CC[C@H]3[C@@H](COc4ccc(NC(=O)Nc5ccccc5)cc4C(=O)N3C)O2)c1,0.42%
6,CC(=O)Nc1cncc(-c2ccccc2CO)n1,-0.16%
7,COCc1c(N)c(C)nc(Cl)c1C#N,-1.78%
8,CCCCN1CCN(C(=O)c2ccc3c(c2)NC(=O)C(C)(C)O3)CC1,0.18%
9,Cc1cc(-c2nnc(SCC(=O)Nc3ccc(S(N)(=O)=O)cc3)n2N)n[nH]1,-0.95%
10,Cc1ccc(Cn2cc(CN3[C@@H](C)COc4cc(Br)ccc4S3(=O)=O)nn2)cc1,0.74%
11,COc1cccc(-c2coc3cc4oc(=O)c(CC(=O)O)c(C)c4cc23)c1,0.62%
12,CC(c1ccc(N)cc1)c1cn(C)c2ccccc12 (stereo unspecified),0.46%
13,O=C(O)c1ccc2c(c1)C(=O)N(c1ccc(/C=C/C(=O)c3ccccc3)cc1)C2=O,108% (active)
14,Cc1cc(C)c2c(n1)nn1c(-n3ccnc3)cc(C)nc21,15.7% (active)
15,CN1c2ccccc2-c2nc3ccccc3n2C1c1ccco1 (stereo unspecified),35.6% (active)
16,Cc1cc2cc3n(c2nn1)N=C(Cl)CC3,24.3% (active)
17,CN(C)c1ccc(NC(=O)NC2CCCCN(Cc3ccc(Cl)cc3)C2=O)cc1 (stereo unspecified),0.67%
18,Cc1ccc(CCNC(=O)c2ccc3nc4ccccc4c(=O)n3c2)cc1,-5.82%
19,O=C(c1cccnc1)N(c1cc2sc(=O)oc2c2ccccc12)S(=O)(=O)c1ccccc1,-0.78%
20,O=C(OC12CCCN(C1)/C(=C/c1cccnc1)C2)C1CCCC1 (stereo unspecified),0.01%
